The sample as a whole holds a higher share of hits than the screen did.
N370S GC mod = qHTS Assay for Inhibitors and Activators of N370S glucocerebrosidase as a Potential Chaperone Treatment of Gaucher Disease | Potency, µM (top dose mostly 59.4 µM), for the others: at the top dose activity change, negative = inhibition, most hits filed as inhibitors | Lysosomal acid glucosylceramidase (Homo sapiens), P04062 | N370S GC spleen homogenate, 4MU-glucoside fluorescence | AID 2101, 2009 | hit rate 0.092% among 330,000;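 further: potency means the concentration at half of the fitted maximal effect; 0% = full enzyme activity and -100% = no enzyme basal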
GRP78 ERSR act = qHTS for Inducers of the Endoplasmic Reticulum Stress Response (ERSR) in Human Glioma: qHTS; U87-MG GRP78 promoter luciferase reporter, 16 h; Potency, µM, for the others: top-dose activation, most hits filed as activators; hit rate 0.02% among 420,000; AID 602332, 2012; further: potency means the concentration at half of the fitted maximal effect; series mostly up to about 76 µM; % of control where 0% means no effect; nearly all actives have a fitted effect of over 35% in size
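Stably transfected U87-MG glioma cells carrying a GRP78-based luciferase sensor; 16 h compound incubation. Luminescence end-point read 10 min after Bright-Glo addition at room temperature.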
Anesthetic bind = qHTS Assay for Identification of Novel General Anesthetics; Ferritin light chain (Equus caballus), P02791; apoferritin/1-aminoanthracene competitive binding, fluorescence; Potency, µM (series often up to 77.5 µM), for inactives: at the top dose activity change, negative = displacement, most hits filed as inhibitors; hit rate 0.074% among 350,000; AID 485281, 2010; further: potency means the concentration at half of the fitted maximal effect; on the % scale 0 is the no-effect control and ±100 the full control effect; nearly all actives have a fitted effect of over 20% in size
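Horse-spleen apoferritin (10 uM) was mixed with 50% saturated 1-aminoanthracene in PBS, exposed to compounds for 10 min at room temperature, and read for fluorescence (ex 380 nm, em 535 nm). Competitive displacement was fitted with a four-parameter Hill equation.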
CBFb-RUNX1 inh = qHTS Assay for Compounds Blocking the Interaction Between CBF-beta and RUNX1 for the Treatment of Acute Myeloid Leukemia; AlphaScreen CBFb-His/RUNX1-biotin binding, biochemical; Potency, µM (titrated, usually from 59.8 µM), for the others: at the top dose activity, negative = inhibition, usual class: inhibitors; 230,000 tested, under 10 active; AID 1477, 2009; further: % of control where 0% means no effect
Target sequence (Q01196 whole entry, looked up): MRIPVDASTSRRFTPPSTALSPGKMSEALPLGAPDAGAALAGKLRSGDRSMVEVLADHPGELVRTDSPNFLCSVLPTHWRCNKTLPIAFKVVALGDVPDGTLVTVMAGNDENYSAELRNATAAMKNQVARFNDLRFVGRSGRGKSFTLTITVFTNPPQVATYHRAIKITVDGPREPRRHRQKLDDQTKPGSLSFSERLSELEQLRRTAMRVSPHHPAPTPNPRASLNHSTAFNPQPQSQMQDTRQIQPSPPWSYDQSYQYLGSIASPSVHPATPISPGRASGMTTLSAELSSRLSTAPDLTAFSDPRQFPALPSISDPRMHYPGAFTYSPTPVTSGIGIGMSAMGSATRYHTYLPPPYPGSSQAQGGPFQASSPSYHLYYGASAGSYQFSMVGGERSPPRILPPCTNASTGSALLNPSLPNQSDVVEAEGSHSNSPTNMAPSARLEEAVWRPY
Target sequence (Q13951 whole entry, looked up): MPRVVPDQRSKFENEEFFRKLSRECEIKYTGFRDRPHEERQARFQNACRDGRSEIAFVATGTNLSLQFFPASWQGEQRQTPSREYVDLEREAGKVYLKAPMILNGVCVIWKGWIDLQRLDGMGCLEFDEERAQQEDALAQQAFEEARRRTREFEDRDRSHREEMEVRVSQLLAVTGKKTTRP
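CBF-beta (His) and RUNX1 (biotin), 30 nM each; 20 min preassociation; + compound, 15 min; + beads 50 ng each (Ni, streptavidin), 90 min; RT; AlphaScreen read.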
Integrin act MD = qHTS for Activators of Integrin-Mediated Alleviation for Muscular Dystrophy; alpha7betagal myoblasts, beta-gal FDG fluorescence, 48 h; Potency, µM (series often up to 38.3 µM), for inactives: top-dose activation, hits mostly activators; hit rate 0.064% among 350,000;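 further: potency means the concentration at half of the fitted maximal effect; 100% = response of the positive control SU9516; nearly all actives have a fitted effect of over 60% in size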
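Alpha7betagal+/- myoblasts (passage 13) were plated 16-24 hr, then exposed to compounds (1:260 dilution of DMSO stock) for 48 hours at 37C. After MPER lysis, β-galactosidase reporter activity was read as FDG fluorescence (ex 480/em 540) after 30 minutes.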
ClpP mod = qHTS Assay for Activators of ClpP | hit rate 1.9% among 340,000 | Potency, µM (series often up to 57.5 µM), without a hit: top-dose activity change, negative = active | AID 651965, 2013 | purified B. subtilis ClpP, FRET peptide cleavage, 20 min; active means well fitted falling curve with a large enough effect; inconclusive means small, poorly fitted or top-dose-only effect; inactive means no such curve, though single readings can be large or run the other way; further: potency means the concentration at half of the fitted maximal effect; the source files actives as falling curves though it sought activators and does not explain the sign; nearly all actives have a fitted effect of over 65% in size
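FRET quenching reversal measured ClpP activation: 10 microg/mL B. subtilis ClpP at pH 8 with the FRET-FV decapeptide, read at 430 nm after 320 nm excitation. The 20-min minus 0-min signal was scaled between DMSO/no-enzyme wells and ADEP (5.8 microM final).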
An asterisk follows results filed as active; ? = inconclusive; . = not tested or not shown; [ ] = dose if it differs, or a comment. Unless noted, the call rests on the fitted dose curve; in most records, active means well fitted curve in the direction sought with a large enough effect; inconclusive means small, poorly fitted or top-dose-only effect, or another doubt; inactive means no such curve, though single readings can be large; an effect the other way counts as inactive or inconclusive.

SMILES	N370S GC mod	GRP78 ERSR act	Anesthetic bind	CBFb-RUNX1 inh	Integrin act MD	ClpP mod
COc1ccc(-c2ccnc3nc(/N=C/N(C)C)nn23)cc1	21%	-1%	47%	-14%	13%	.
CCn1c2c(c(=O)n3ncc(C(=O)Nc4cc(Cl)ccc4OC)c13)CN(Cc1ccc(OC)cc1)CC2	.	-4%	-14%	.	.	32µM*
COc1ccc(-c2oc3ccccc3c(=O)c2O)cc1OC	2%	4%	160%	.	.	.
CCCCCCc1ccc(-c2ncc(N)cn2)cc1	14%	3%	?	-2%	-14%	32µM*
O=C(O)c1cc(NCc2cccs2)ccc1N1CCOCC1	-3%	-4%	-6%	-1%	7%	-2%
O=C1NC(c2ccccc2Cl)Nc2ccccc21 (stereo not drawn)	11%	-5%	61%	3%	-11%	25µM*
C=C[C@@H]1c2cc(C)ccc2N(S(=O)(=O)c2ccc(C)cc2)[C@H](c2ccc(C(C)(F)F)cc2)C1(C#N)C#N	.	-1%	.	.	.	0%
CCOC(=O)c1sc2nc(N3CCOCC3)c3c(c2c1N)CC(C)(C)N(C)C3	3%	1%	47%	5%	-4%	7.1µM*
CC(C)Cn1cc(C(=O)N2CCN(c3ccccn3)CC2)c2c3ccccc3n(C)c2c1=O	-14%	0%	-10%	-1%	-14%[7.66 µM]	16µM*
COC(=O)C1=C(C)NC(C)=C(C(=O)OC)C1C(=O)OCC(=O)c1ccc(F)cc1	-7%	-4%	-16%	8%	-38%	32µM*
COc1ccc(-n2cc(-c3ccccc3)c3c(NC4CCCC4)ncnc32)cc1	.	0%	50%	.	.	?
CC(C)(CCCCCCCCCCC(C)(C)CC(=O)O)CC(=O)O	0%	-7%	-1%	-1%	.	.
Clc1nccc(NCc2ccccc2)n1	.	-3%	.	.	19%	-3%
O=C(Nc1nccs1)c1ccccc1N=Cc1ccccc1	25%	2%	260%	14%	28%	28µM*
CO/N=C1/CC2(CC3CC(C/C=C(/C)CC(C)/C=C\C=C4\COC5C(O)C(C)=CC(C(=O)O3)C45O)O2)OC(/C(C)=C/C(C)C)C1C (stereo not drawn)	.	-11%	.	.	.	.
CN(CCC#N)c1ccc(/C=C/c2ccnc3ccccc23)cc1	.	-3%	.	.	.	0%
Cc1ccc(S(=O)(=O)N2CCCN(c3nc4cc(C)ccc4cc3C#N)CC2)cc1	15%	-1%	-7%	?	9%	?
O=C(c1ccco1)N1CCN(CC(O)COc2ccc(Br)cc2)CC1 (stereo not drawn)	-6%	-5%	-1%	.	3%	.
CSc1nnc(CNC(=O)c2c(-c3ccccc3)noc2C)n1-c1ccc(F)cc1	.	-4%	.	.	.	.
CCOC(=O)c1sc(Nc2nc3ccc(OC)cc3s2)cc1C	10%	-2%	77%	-2%	-8%	.
COc1ccc2[nH]c(=O)c(CN(C(=O)C3CCCO3)c3ccc(C)cc3)cc2c1 (stereo not drawn)	-1%	19%	-9%	3%	-12%	28µM*
Cc1ccc(-c2cc(C(F)(F)F)n3nc(C(=O)Nc4sc5c(c4C#N)CCC(C)C5)cc3n2)cc1 (stereo not drawn)	.	0%	-4%	.	.	1%
COc1cc(/C=C2\C=Cc3ccccc32)cc(OC)c1OC	.	1%	.	.	.	0%
CCN(CC)S(=O)(=O)c1ccc(OC)c(NC(=O)C(C)Oc2ccc3c(C)cc(=O)oc3c2)c1 (stereo not drawn)	12%	-6%	-13%	-3%	-22%	25µM*
Cc1cc(Nc2ccc(Cl)cc2)nc(NCc2ccccc2)n1	22µM*	-15%	?	6%	-48%	-8%
SMILES	N370S GC mod	GRP78 ERSR act	Anesthetic bind	CBFb-RUNX1 inh	Integrin act MD	ClpP mod
CCCCn1c(NS(=O)(=O)c2ccc(C)cc2)c(S(=O)(=O)c2ccccc2)c2nc3ccccc3nc21	?	-5%	-13%	2%	-29%	25µM*
COc1cc(OC)cc(C(=O)Nc2ccc3oc(-c4ccccc4C)nc3c2)c1	.	-2%	0%	.	.	?
Cc1nn(-c2ccccn2)c2c1C(c1ccsc1)C1=C(CCCC1=O)N2 (stereo not drawn)	14%	-1%	-2%	-1%	6%	25µM*
Cc1cc(NC(=O)COC(=O)c2ccccc2NCCO)no1	.	1%	.	.	24%	16µM*
COCCCNC(=O)CSC1=Nc2ccccc2C2=NC(CC(=O)NCc3ccccc3)C(=O)N12 (stereo not drawn)	.	1%	-21%	2%	27%	28µM*
Cn1c(SCC(=O)Nc2nc3ccccc3s2)ncc(C(=O)Nc2ccc(Cl)cc2)c1=O	.	-4%	-10%	.	.	22µM*
COc1ccc2c(C)cc(SCC(=O)Nc3c(C)n(C)n(-c4ccccc4)c3=O)nc2c1	-14%	0%	-19%	3%	-4%	25µM*
Cc1c(NC(=O)COC(=O)c2ccccc2Cl)c(=O)n(-c2ccccc2)n1C	-18%	-2%	-5%	8%	-34%	.
CCN1CCCC1CNCc1cc2ccc(SC)cc2nc1-c1cc(OC)ccc1OC (stereo not drawn)	.	0%	.	.	.	.
CCC(C)C(=O)Nc1nnc(-c2cccs2)s1 (stereo not drawn)	13%	8%	-17%	-1%	7%	32µM*
CCOC(=O)CSc1nc2cc(OCC)ccc2cc1C#N	8%	8%	-5%	21%	2%	16µM*
Cc1ccc(NC(=O)c2ccc(NC(=O)N3CCSc4ncccc43)cc2)cc1Cl	.	-4%	-1%	.	.	32µM*
Cc1cccc(CNC(=O)c2c3n(c(C)cc2=O)-c2ccccc2SC(c2sccc2C)C3)n1 (stereo not drawn)	.	1%	.	.	.	.
CC(NC(=O)COC(=O)Cc1ccsc1)C1CC2CCC1C2 (stereo not drawn)	-1%	-2%	16µM*	-4%	-11%	1%
C[n+]1ccc(/C=C/c2cc[n+](C)c3ccccc23)c2ccccc21	.	-9%	.	.	.	-13%
CC1(C)Cc2c(c(-c3ccco3)[nH]c(=O)c2C#N)CO1	2%	-5%	-7%	-6%	-6%	-17%
COc1ccc(S(=O)(=O)NCc2nc(N3CCCC3)c3cccc(C)c3n2)cc1OC	.	-1%	.	.	.	.
Cc1ccc(CN2C[C@H](Sc3ccccn3)C[C@H]2C(=O)Nc2ccc3sc(C)nc3c2)cc1	.	-5%	.	.	.	.
Cc1cccc(NS(=O)(=O)c2ccc(C3CCCCC3)cc2)n1	?	-2%	?	-3%	-22%	22µM*
